Measured values: PubChem BioAssay
Entries with a potency or affinity are not part of this list. Activity calls are given as the source filed them. How the calls were made is not given here.

What follows are compounds tested against Melanocortin receptor 4 (Homo sapiens) (UniProt P32245) (assay: blockade of melanocortin 4 receptor signaling – cell-based, plate reader, cherry pick, counter-screen for LGR2 antagonist project, dose response (AID 743444)). Conditions: MC4R-expressing cells, antagonist mode; series mostly up to 35 µM.
For `O=C(Cn1ncc(Cl)c(Cl)c1=O)N1CCOCC1`, the outcome was “inactive”.
For `CCCCOc1cc(NCc2ccccc2)c2ncn(C(C)C)c2c1`, the outcome was “inactive”.
`COc1ccc(CCNC(=O)C2CCN(S(=O)(=O)c3ccc(Cl)cc3)CC2)cc1OC` was tested, and the outcome was “inactive”.
With `CC(=O)c1ccc(Nc2cc(C)nc3c(C)cc(C)cc23)cc1` the outcome was “inactive”.
For `COC(=O)c1ccc(Nc2cc(C)nc3ccc(C)cc23)cc1`, the outcome was “inactive”.
`O=C(CSc1nc2ccccc2[nH]1)Nc1nc(-c2cccc(Br)c2)cs1` was tested, and the outcome was “inactive”.
With `CCCCn1nnnc1C(c1cc2ccccc2o1)N1CCN(c2ccncc2)CC1` (stereo not given) the outcome was “inactive”.
`Cc1ccc(NC(=O)c2ncn(CC(=O)N3CCN(c4ccccn4)CC3)n2)cc1C` was tested, and the outcome was “inactive”.
In the case of `COc1ccc2cc(C#N)c(Nc3cccc(F)c3)nc2c1`, the outcome is reported as “inactive”.
In the case of `COc1ccc(S(=O)(=O)N2CCOCC2)cc1NC(=O)COc1ccc(C)cc1`, the outcome is reported as “inactive”.
`CC(C)c1ccc2c(c1)C(N1CCNCC1)Cc1ccc(F)cc1S2` (stereo not given) was tested, and the outcome was “inactive”.
In the case of `O=C(c1ccc2c(c1)OCCO2)C1CCN(S(=O)(=O)c2ccc(F)cc2)CC1`, the outcome is reported as “inactive”.
`CC(C)N(C(=O)COC(=O)c1ccccc1C(=O)c1ccc(Cl)c([N+](=O)[O-])c1)C(C)C` was tested, and the outcome was “inactive”.
With `CCOc1cccc2sc(Nc3nc4ccc(NC(C)=O)cc4s3)nc12` the outcome was “inactive”.
For `c1ccc(COc2cccc(-c3cc4nc(NCCCn5ccnc5)ccn4n3)c2)cc1`, the outcome was “inactive”.
`C[C@H]1CCCCO[C@@H](CN(C)C(=O)Nc2ccc(C(F)(F)F)cc2)[C@@H](C)CN([C@@H](C)CO)C(=O)c2cc(NC(=O)CCC(F)(F)F)ccc2O1` was tested, and the outcome was “inactive”.
`CC(C)OC(=O)c1ccc(NCc2cc(O)ccc2O)cc1Cl` was tested, and the outcome was “inactive”.
For `C[C@@H]1CN([C@H](C)CO)C(=O)Cc2cc(NC(=O)CCC(F)(F)F)ccc2O[C@@H]1CN(C)CC1CCCCC1`, the outcome was “inactive”.
For `O=[N+]([O-])c1cc(S(=O)(=O)N2CCCCCC2)ccc1Cl`, the outcome was “inactive”.
`Oc1ccc(-c2csc(-c3cccnc3)n2)c(O)c1` was tested, and the outcome was “inactive”.
With `Cn1c(=O)c2cc(NC(=O)NCc3ccccc3)ccc2n1C/C=C/c1ccccc1` the outcome was “inactive”.
With `Cc1cccc(Cn2ncc(Cl)c(Cl)c2=O)c1` the outcome was “inactive”.
With `Cc1ccc2nc(C(F)(F)F)c(C#N)c(N)c2c1` the outcome was “inactive”.
For `COc1cccc(C#Cc2ccc([C@@H]3[C@@H](CO)N(C(=O)C4CCC4)[C@H]3C#N)cc2)c1`, the outcome was “inactive”.
In the case of `COc1ccccc1CN(C)C[C@@H]1OCc2cnnn2CCCC(=O)N([C@H](C)CO)C[C@H]1C`, the outcome is reported as “inactive”.
`COc1ccccc1N1CCN(C(=O)c2sc3nc(-c4ccc(F)cc4)cn3c2C)CC1` was tested, and the outcome was “inactive”.
`COc1ccc(-c2cc(C(F)(F)F)nc(S(=O)(=O)CCCC(=O)Nc3cccc(O)c3)n2)cc1OC` was tested, and the outcome was “inactive”.
With `N#C[C@@H]1[C@H](c2ccc(C#Cc3cccc(F)c3)cc2)[C@@H](CO)N1C(=O)C1CC1` the outcome was “inactive”.
In the case of `COc1ccc(C(=O)CC(Sc2ccccc2N)c2ccc(OC)cc2)cc1` (stereo not given), the outcome is reported as “inactive”.
In the case of `CCOc1cc(/C=C/C(=O)Nc2ccc(C(=O)NCCN(CC)CC)cc2)ccc1OCC(C)C`, the outcome is reported as “inactive”.
In the case of `COc1cc(/C=N/Nc2nc(C)nc3c2cnn3-c2ccccc2)ccc1O`, the outcome is reported as “inactive”.
`CC(C)(C)c1ccc(Cn2c(=O)cnc3ccccc32)cc1` was tested, and the outcome was “inactive”.
In the case of `Cc1ccc(S(=O)(=O)Nc2ccc3c(c2)C(=O)N([C@H](C)CO)C[C@@H](C)[C@H](CN(C)S(=O)(=O)c2cccs2)OCCCC[C@@H](C)O3)cc1`, the outcome is reported as “inactive”.
`O=C(c1ccc(CSc2nc3ccncc3[nH]2)cc1)N1CCN(c2cccc(Cl)c2)CC1` was tested, and the outcome was “inactive”.
In the case of `COc1cc(NC2CCCCC2O)c2nc(-c3ccc(Cl)cc3)ccc2c1` (stereo not given), the outcome is reported as “inactive”.
`CCOC(=O)c1c(C)n(C)c2ccc(OCC(O)CNCCc3ccccc3)cc12` (stereo not given) was tested, and the outcome was “inactive”.
In the case of `CC(C)(C)c1nc2ccc(Cl)cn2c1CC1CCCCC1`, the outcome is reported as “inactive”.
In the case of `CNCc1ccccc1Sc1ccc(O)c(O)c1`, the outcome is reported as “inactive”.
In the case of `CCOCCCn1c(SCc2nc3ccccc3s2)nc2ccccc2c1=O`, the outcome is reported as “inactive”.
With `O=C(CSc1ncnc2[nH]ncc12)Nc1nc(-c2ccc(F)c(F)c2)cs1` the outcome was “inactive”.
